36 molecules from PubChem BioAssay (NCATS) can be followed below.

Records with an inconclusive call do not appear. Entries that show only a call come without a potency. Active and inactive are the calls of the source. Calls follow the shape of the dose curve; as a rule, active = well fitted inhibition curve with a large enough effect; inconclusive = small, poorly fitted or top-dose-only effect; inactive = no such curve, though single readings can be large or run the other way.

For the first assay, the system named is Zika virus NS2B-NS3 protease (unlinked complex). The assay is described as follows: Primary screen GU Rhodamine qHTS for Zika virus inhibitors: Unlinked NS2B-NS3 protease assay (AID 1347159). Also: nearly all actives have a fitted effect of over 60% in size. The settings on record: Recombinant ZIKV NS2B-NS3 protease, Rhodamine110 substrate fluorescence; series mostly up to 107 µM. Put shortly:
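Percent inhibition came from the 15-min rise in Rhodamine110 fluorescence (1.5 microM substrate, ~15% conversion), normalized to no-inhibitor and no-enzyme wells and Hill-fitted. Unlinked protease, 25 nM, pH 8.0 Tris buffer; compounds up to 114 microM, 15-min preincubation.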
On the technique in general: In qHTS, concentration-response curves come from the screen itself.
Turning to `CCOC(=O)Cn1cccc1-c1nc(-c2ccc(OC)cc2)c(-c2ccc(OC)cc2)s1`, the Potency entry was “inactive”.

Turning to `CC1CN(c2cc3c(cc2F)c(=O)c(C(=O)O)cn3-c2ccc(F)cc2F)CCN1` (stereo unspecified), the Potency entry is “inactive”.

Regarding `O=C1[C@@H]2[C@H]3CC[C@H](C3)[C@@H]2C(=O)N1CCCCN1CCN(c2ncccn2)CC1`, the Potency result was “inactive”.

For the molecule `CO/N=C(/C(=O)N[C@@H]1C(=O)N2C(C(=O)O)=C(Cn3nnc(C)n3)CS[C@H]12)c1csc(N)n1`, the Potency result was “inactive”.

Turning to `O=C(CCCCCCCCC#CI)Oc1ccccc1`, the Potency result was “inactive”.

As to `CO[C@]1(NC(=O)CSC(F)F)C(=O)N2C(C(=O)O)=C(CSc3nnnn3CCO)CO[C@H]21`, the Potency result is “inactive”.

Turning to `C=CCOc1cc(Cl)ccc1C(=O)NCCN(CC)CC`, the Potency entry was “inactive”.

In the case of `O=C(CCC1CCN(Cc2ccccc2)CC1)c1ccc2c(c1)NCCCC2`, the Potency entry was “inactive”.

For `Brc1ccc([C@H]2CN3CCSC3=N2)cc1`, the Potency result is “inactive”.

As for `O=C(O)Cc1ccccc1Oc1ccc(Cl)cc1Cl`, the Potency entry was “inactive”.

For the molecule `CN1CCC(N(Cc2cccs2)c2ccccc2)CC1`, the Potency entry is “inactive”.

Turning to `Cc1cccc(N(C)C(=S)Oc2ccc3c(c2)CCC3)c1`, the Potency result was “inactive”.

For the molecule `C=CC[N+]1([C@H]2C[C@H]3[C@@H]4CC[C@H]5C[C@H](OC(C)=O)[C@@H](N6CCCCC6)C[C@]5(C)[C@H]4CC[C@]3(C)[C@H]2OC(=O)CC)CCCCC1`, the Potency entry was “inactive”.

Consider `CCOC(=O)c1ccc(OCCN2C[C@H](O)[C@@H](O)[C@H](O)[C@H]2CO)cc1`, for which the Potency entry was “inactive”.

As for `O=[N+]([O-])c1nccn1CO[C@@H](CO)[C@H](O)CO`, the Potency entry was “inactive”.

As to `CCCCNc1ccc(C(=O)OCCN(CC)CC)cc1`, the Potency result was “inactive”.

With `CC(=O)[C@H]1CC[C@H]2[C@@H]3C=CC4=CC(=O)CC[C@@]4(C)[C@@H]3CC[C@]12C`, the Potency result is “inactive”.

Take `O=C1CC[C@H](C(=O)N2CCCCC2)N1`: the Potency entry is “inactive”.

For `CC(C(=O)O)c1ccc(/C=C2\CCCCC2=O)cc1` (stereo unspecified), the Potency entry was “inactive”.

`O=C(O)CNC(=O)CNC(=O)CNC(=O)CSC(=O)c1ccccc1`: the Potency entry is “inactive”.

As for `CC1c2ccccc2CN1NC(=O)c1ccc(Cl)c(S(N)(=O)=O)c1` (stereo unspecified), the Potency entry was “inactive”.

In the case of `OC1(c2ccc(Cl)c(C(F)(F)F)c2)CCN(CCCC(c2ccc(F)cc2)c2ccc(F)cc2)CC1`, the Potency result was “inactive”.

For the molecule `CC(C)(C)c1nnc(NS(=O)(=O)c2ccccc2)s1`, the Potency entry was “inactive”.

Take `CC(=O)O[C@@H]1C(=O)O[C@@H]2[C@H]1OC(=O)[C@@H]2OC(C)=O`: the Potency entry was “inactive”.

Take `O=C1NC2CCCCN2C12CCN(CCCN1c3ccccc3CCc3ccc(Cl)cc31)CC2` (stereo unspecified): the Potency entry is “inactive”.

Regarding `CC(=O)Oc1ccc(C2(c3ccc(OC(C)=O)cc3)Oc3ccccc3NC2=O)cc1`, the Potency entry was “inactive”.

Turning to `COC(=O)C1=C(C)NC(COC(N)=O)=C(C(=O)OC(C)C)C1c1cccc(Cl)c1Cl` (stereo unspecified), the Potency entry was “inactive”.

On to `CCC(C(=O)NC(=O)NC(C)=O)c1ccccc1` (stereo unspecified), for which the Potency entry was “inactive”.

Turning to `Nc1c(NC/C=C\COc2cc(CN3CCCCC3)ccn2)c(=O)c1=O`, the Potency entry is “inactive”.

With `CCN1C(=O)c2ccccc2C1Nc1ccc(OCCN2CCCCC2)cc1` (stereo unspecified), the Potency entry is “inactive”.

With `CC(=O)Nc1ccn(C2COC(COC(=O)c3ccccc3)O2)c(=O)n1` (stereo unspecified), the Potency result was “inactive”.

Consider `CCOC(=O)c1ccc(NC(=O)CN2CCCCC2)cc1`, for which the Potency result is “inactive”.

`CN(C)C(=O)CNC(=O)Cc1ccccc1`: the Potency entry was “inactive”.

With `CC(=O)OCC(=O)Nc1cc(C#N)cc(NC(=O)COC(C)=O)c1Cl`, the Potency entry is “inactive”.

`CCN(CC)CCOc1ccc(/C(=C(\Cl)c2ccccc2)c2ccccc2)cc1`: the Potency entry was “inactive”.

As for `CCN1CCN(c2cc(-c3ccc(F)cc3)c3c(n2)CCCCCC3)CC1`, the Potency result was “inactive”.

A further assay deals with Zika virus NS2B-NS3 protease (linked construct). The assay is described as follows: Primary screen NINDS Rhodamine qHTS for Zika virus inhibitors (AID 1347160). Also: nearly all actives have a fitted effect of over 55% in size. To be noted: purified NS2B-NS3 protease, Rhodamine110 substrate fluorescence; series mostly up to 57.1 µM. The gist of the method: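 Rhodamine110-peptide cleavage (1.5 µM substrate) by 25 nM linked NS2B-NS3 enzyme at pH 8.0 (Tris, Tween 20), after 15 min RT preincubation with compounds; 15-min fluorescence change normalized to controls and Hill-fitted.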
For `CCOC(=O)Cn1cccc1-c1nc(-c2ccc(OC)cc2)c(-c2ccc(OC)cc2)s1`, the outcome was inactive.

In the case of `O=C1[C@@H]2[C@H]3CC[C@H](C3)[C@@H]2C(=O)N1CCCCN1CCN(c2ncccn2)CC1`, the molecule was called inactive.

In the case of `CO/N=C(/C(=O)N[C@@H]1C(=O)N2C(C(=O)O)=C(Cn3nnc(C)n3)CS[C@H]12)c1csc(N)n1`, the molecule was classed as inactive.

Turning to `O=C(CCCCCCCCC#CI)Oc1ccccc1`, the result was inactive.

On to `CO[C@]1(NC(=O)CSC(F)F)C(=O)N2C(C(=O)O)=C(CSc3nnnn3CCO)CO[C@H]21`, for which the result was inactive.

As to `C=CCOc1cc(Cl)ccc1C(=O)NCCN(CC)CC`, the molecule was classed as inactive.

As for `O=C(CCC1CCN(Cc2ccccc2)CC1)c1ccc2c(c1)NCCCC2`, the molecule was classed as inactive.

On to `Brc1ccc([C@H]2CN3CCSC3=N2)cc1`, for which the outcome was inactive.

`O=C(O)Cc1ccccc1Oc1ccc(Cl)cc1Cl`: the molecule was classed as inactive.

`CN1CCC(N(Cc2cccs2)c2ccccc2)CC1`: the molecule was called inactive.

For the molecule `Cc1cccc(N(C)C(=S)Oc2ccc3c(c2)CCC3)c1`, the molecule was called inactive.

Take `C=CC[N+]1([C@H]2C[C@H]3[C@@H]4CC[C@H]5C[C@H](OC(C)=O)[C@@H](N6CCCCC6)C[C@]5(C)[C@H]4CC[C@]3(C)[C@H]2OC(=O)CC)CCCCC1`: the result was inactive.

Regarding `CCOC(=O)c1ccc(OCCN2C[C@H](O)[C@@H](O)[C@H](O)[C@H]2CO)cc1`, the result was inactive.

Consider `O=[N+]([O-])c1nccn1CO[C@@H](CO)[C@H](O)CO`, for which the result was inactive.

Regarding `CCCCNc1ccc(C(=O)OCCN(CC)CC)cc1`, the call was inactive.

In the case of `CC(=O)[C@H]1CC[C@H]2[C@@H]3C=CC4=CC(=O)CC[C@@]4(C)[C@@H]3CC[C@]12C`, the molecule was classed as inactive.

Turning to `O=C1CC[C@H](C(=O)N2CCCCC2)N1`, the molecule was called inactive.

As to `CC(C(=O)O)c1ccc(/C=C2\CCCCC2=O)cc1` (stereo unspecified), the molecule was called inactive.

For the molecule `O=C(O)CNC(=O)CNC(=O)CNC(=O)CSC(=O)c1ccccc1`, the result was inactive.

Regarding `CC1c2ccccc2CN1NC(=O)c1ccc(Cl)c(S(N)(=O)=O)c1` (stereo unspecified), the call was inactive.

Regarding `OC1(c2ccc(Cl)c(C(F)(F)F)c2)CCN(CCCC(c2ccc(F)cc2)c2ccc(F)cc2)CC1`, the outcome was inactive.

As to `CC(C)(C)c1nnc(NS(=O)(=O)c2ccccc2)s1`, the call was inactive.

With `CC(=O)O[C@@H]1C(=O)O[C@@H]2[C@H]1OC(=O)[C@@H]2OC(C)=O`, the call was inactive.

Consider `O=C1NC2CCCCN2C12CCN(CCCN1c3ccccc3CCc3ccc(Cl)cc31)CC2` (stereo unspecified), for which the outcome was inactive.

Take `CC(=O)Oc1ccc(C2(c3ccc(OC(C)=O)cc3)Oc3ccccc3NC2=O)cc1`: the molecule was called inactive.

Consider `COC(=O)C1=C(C)NC(COC(N)=O)=C(C(=O)OC(C)C)C1c1cccc(Cl)c1Cl` (stereo unspecified), for which the call was inactive.

Turning to `CCC(C(=O)NC(=O)NC(C)=O)c1ccccc1` (stereo unspecified), the call was inactive.

Turning to `Nc1c(NC/C=C\COc2cc(CN3CCCCC3)ccn2)c(=O)c1=O`, the result was inactive.

Regarding `CCN1C(=O)c2ccccc2C1Nc1ccc(OCCN2CCCCC2)cc1` (stereo unspecified), the molecule was called inactive.

`CC(=O)Nc1ccn(C2COC(COC(=O)c3ccccc3)O2)c(=O)n1` (stereo unspecified): the result was inactive.

Consider `CCOC(=O)c1ccc(NC(=O)CN2CCCCC2)cc1`, for which the outcome was inactive.

Regarding `CN(C)C(=O)CNC(=O)Cc1ccccc1`, the result was inactive.

Turning to `CC(=O)OCC(=O)Nc1cc(C#N)cc(NC(=O)COC(C)=O)c1Cl`, the molecule was called inactive.

For `CCN(CC)CCOc1ccc(/C(=C(\Cl)c2ccccc2)c2ccccc2)cc1`, the result was inactive.

For `CCN1CCN(c2cc(-c3ccc(F)cc3)c3c(n2)CCCCCC3)CC1`, the molecule was classed as inactive.
